aSyn UTR act: Activators via SNCA 5'UTR binding, MLPCN | AID 1814, 2009 | activity score, % (tested at 7.5 µM), hits read low | alpha-synuclein 5'UTR reporter, activators screen | 300,000 compounds, 7.1% hits; in the data active means activity score below about -60%
The depositor's hits bear a star; ! = not confirmed by another sample. These entries were drawn from the full list.

SMILES | aSyn UTR act
Cc1c(C(=O)N(C)c2cccc(Cl)c2)cnn1-c1ccccc1 | -104*
COc1cc(/C=N/NC(=O)c2ccccn2)ccc1OC(=O)c1ccc(Br)cc1 | -84*
COc1cccc(NC(=O)NC2CCCCCCC2)c1 | -132*
Cc1onc(-c2c(Cl)cccc2Cl)c1C(=O)N/N=C(\N)COc1ccc(Cl)cc1 | 89
COc1cccc(/C=N/Nc2cc(N3CCOCC3)ncn2)c1O | 72
Cc1cccc(NC(=S)NC(=O)c2cccs2)n1 | -140*
Cc1ccc(C)c(OCC(=O)Nc2cccc(C(=O)O)c2)c1C | -110*
Nc1c(C(=O)NCc2ccco2)sc2nc3c(cc12)C(=O)CCC3 | -94*
O=C(N/N=C/c1cccc(F)c1)c1c(O)c2c([nH]c1=O)CCCC2 | -137*
Cc1cc(C(=O)CSc2nnnn2C)c(C)n1Cc1ccco1 | -109*
COc1cccc(-c2nnc3sc(-c4ccccn4)nn23)c1 | -103*
Cc1ccc(C)c(NS(=O)(=O)c2ccc(-c3cnc(C4CC4)o3)cc2)c1 | 93
COc1cc(Cl)ccc1OCc1cc(C(=O)N2C[C@]3(C)C[C@H]2CC(C)(C)C3)no1 | -87*
CCN1C(=O)S/C(=C\c2ccc(N3CCOCC3)cc2C)C1=O | -148*
Oc1[nH]c2ccccc2c1/C=N/c1nccs1 | -145*
Cc1noc(C)c1C(=O)Nc1nc2ccc(S(C)(=O)=O)cc2s1 | -70*
C=CCc1c(C)nc(-c2ccccc2)nc1N/N=C/c1ccncc1 | -95*
Cc1ccc2[nH]c(-c3ccccc3)cc(=O)c2c1 | 89
CCCc1ccc2oc(C(=O)N(C)Cc3nccs3)c(C)c2c1 | -149*
CC(C)(C)c1ccc(-c2nnc(N)o2)cc1 | -154*
O=C(CSc1ncnc2c1cnn2-c1ccccc1)NC1CCCC1 | -64*
O=C(NC1CCCCC1)N1CCc2ccccc2C1 | -85*
COc1cc(/C=N/N=C2/NC(=O)C(CC(=O)O)S2)ccc1OCc1cccc(Cl)c1 (stereo not drawn) | -185*
Cc1cc(NC(=O)C2COc3ccccc3O2)no1 (stereo not drawn) | -115*
Cc1cc(C(=O)CN2C(=O)c3ccccc3S2(=O)=O)c(C)n1CC1CCCO1 (stereo not drawn) | 111
SMILES | aSyn UTR act
NC(=O)c1sc2nc(-c3ccco3)ccc2c1N | -62*
O=C(Nc1ccccc1F)c1ccc(CSc2ccccc2)o1 | -70*
N/C(Cc1cccs1)=N\OC(=O)COc1ccccc1Cl | -174*
O=c1c2ccccc2nc2oc3ccccc3n12 | -148*
Brc1ccc(-c2cnc(-c3cccs3)o2)cc1 | -171*
COc1cccc(C(=O)Oc2ccccc2/C=C\C(=O)c2cc3ccccc3o2)c1 | -192*
O=C(CNC(=S)NC(=O)c1ccccc1)c1ccccc1 | -83*
Cn1cnc2cc(NC(=O)c3ccc(Cl)cc3)ccc21 | -139*
COc1ccc(NC(=O)CN2CCCCC2)c([N+](=O)[O-])c1 | -98*
CC(=O)Nc1cccc(-c2cc(C)c3cc4c(cc3n2)OCO4)c1 | -89*
Cc1ccc(C(=O)O/N=C(\N)c2cccc([N+](=O)[O-])c2)cc1 | -218*
COc1ccc(-c2cc(C(=O)Nc3ccc(C)c(C)c3)no2)cc1 | -124*
O=c1cc(-c2ccc(F)cc2)oc2ccccc12 | -97*
CS(=O)(=O)N(CC(=O)Nc1ccccc1C(=O)NCCc1ccccc1)c1ccc2c(c1)OCCO2 | -153*
Cc1nn(-c2ccccc2)c(C)c1C(=O)NCCc1ccccc1 | -82*
COC(=O)c1sc(NC(=S)NC(=O)c2ccccc2Cl)nc1C | -146*
Cc1ccc(N2C(=O)c3cccc4c(N)ccc(c34)C2=O)c2cccnc12 | 100
Oc1ccc(-c2nc3ccccc3s2)c(O)c1 | -145*
COc1cc(NC(=O)c2c(OC)cccc2OC)ccc1NC(=O)c1cc2ccccc2o1 | -205*
Cc1nc2ccccc2c(=O)n1/N=C/c1c(O)ccc2oc3c(c12)CCCC3 | 86
O=C(Nc1ccon1)c1ccc2c(c1)OCO2 | -76*
CCN(c1ccccc1)S(=O)(=O)c1ccc(Oc2ccc(-n3ccnc3)cc2)nc1 | 103
CCOc1ccc(-c2nnc(-c3ccc(OC)cc3)o2)cc1 | -76*
CCOc1ccc(-c2ccc(SCC(=O)N3CCN(c4ccccc4)CC3)nn2)cc1 | -69*
COc1cccc2cc(-c3cn4ccc(C)cc4n3)c(=O)oc12 | -88*
SMILES | aSyn UTR act
CSc1ccccc1OCc1cc(C(=O)N(C)Cc2ccncn2)no1 | -81*
CCN1CCN(c2cc(C)c3cc(NC(=O)c4ccc(OC)c(OC)c4)ccc3n2)CC1 | -72*
COc1ccc(F)cc1CN1CCN(c2ncnc3scc(-c4ccccc4)c23)CC1 | 98
Fc1ccc(OCc2nc(-c3ccc(Br)o3)no2)c(F)c1 | -77*
CCC1CCc2c(sc(NC(=O)c3ccoc3C)c2C(N)=O)C1 (stereo not drawn) | -89*
CN(CCOC(=O)CN1C(=O)c2ccccc2C1=O)C1=NS(=O)(=O)c2ccccc21 | -89*
O=C(c1ccc(-c2ccc([N+](=O)[O-])cc2)o1)N1CCCCC1 | -106*
CCN(CC)CCNc1ccnc2cc(Cl)ccc12 | -62*
CC(C)N1CCC2(CC1)N=C(c1ccc3c(c1)OCO3)CC(c1cc(Cl)ccc1O)N2 (stereo not drawn) | -173*
Cc1ccc(Cn2c(SCc3cccnc3)nc3c2c(=O)n(C)c(=O)n3C)cc1 | 54
Cc1cc(C(=O)Nc2ccccc2)oc(=O)c1 | -85*
Cc1noc(C)c1COc1cccc(C(=O)OCC(=O)N2CC(=O)Nc3ccccc32)c1 | 65
CNC(=O)c1ccc(Nc2nc(-c3ccccc3)nc3ccccc23)cc1 | -90*
Oc1c(Br)cc(Br)cc1C=Nc1ccc2c(c1)OCO2 | -66*
COc1ccnc(N=CNOCc2ccc(C)cc2)c1C#N | -100*
CCn1cc([N+](=O)[O-])c(C(=O)Nc2nc3ccc(OC)cc3s2)n1 | -84*
CC(=O)Oc1ccccc1/C=C/c1nc2ccccc2c(=O)o1 | 66
CC(C)COC(=O)Nc1nnc(Cc2ccccc2)s1 | -97*
CC(=O)Nc1cccc(-c2nc3ccc(NC(C)=O)cc3s2)c1 | -133*
NC(=O)c1ccccc1-c1nc(-c2ccccc2)no1 | -82*
C#CC(=O)N(c1ccc(OC)cc1OC)C(C(=O)NC1CCCC1)c1cccs1 (stereo not drawn) | 92
Cc1c(C(=O)NC(=S)NCC(C)C)oc2ccccc12 | -191*
CCc1cc(C=C(Cl)Cl)oc(=O)c1C | -117*
Cc1ccc2c(CC(=O)NCc3ccco3)coc2c1C | -95*
CCc1ccc(NC(=O)c2cnc3n(c2=O)CCS3)cc1 | -185*
SMILES | aSyn UTR act
Cc1ccc(NC(=O)/C=C/c2ccc(Cl)cc2)nc1 | -158*
Fc1ccc(-c2csc(/C=C/c3ccc4c(c3)OCO4)n2)cc1 | -186*
O=C(NC(C(=O)c1ccccc1)N1CCCCC1)c1ccccc1 (stereo not drawn) | -87*
Cc1cc(O)ccc1Nc1nc(-c2cccnc2)cs1 | -281*
Cn1c(C(C#N)C(=O)c2ccco2)nc2ccccc21 (stereo not drawn) | -125*
O=C(/C=C/c1ccc(N2CCCCC2)c([N+](=O)[O-])c1)c1ccc(O)cc1 | -464*
N#Cc1ccccc1CSc1ccc(-c2nc3ccccc3[nH]2)cn1 | -120*
Cn1cc(Cl)c(C(=O)Nc2cccc(Cl)c2Cl)n1 | -155*
O=C(COc1ccccc1)Nc1cccc(-c2nnc(-c3ccccc3)o2)c1 | -64*
O=C(c1ccc(S(=O)(=O)c2ccccc2Cl)c([N+](=O)[O-])c1)N1CCCCCC1 | -98*
C(=N\Nc1nccc(-c2cccnc2)n1)/c1ccccc1 | -108*
CC(SC1=NCCS1)C(=O)Nc1nnc(-c2ccc(Cl)cc2)s1 (stereo not drawn) | -63*
CSc1ccccc1C(=O)Nc1nc2ccccc2[nH]1 | -133*
Clc1ccc(-c2nnc(-c3cccnc3)o2)cc1 | -139*
Cc1ccc2nc(-c3ccc(NC(=S)NC(=O)CC(C)C)cc3)sc2c1 | -178*
Cc1nn(-c2ccccc2)c(N)c1N=Nc1ccc2ccccc2c1 | -242*

High-throughput results: PubChem BioAssay, Broad Institute
